# From PubChem BioAssay
# GLS inhibitor = inhibitors of human glutaminase (GLS) | GLS enzymatic activity, qHTS titration | Potency, µM (highest dose often 45.5 µM), for inactives: at the top dose activity change, negative = inhibition, hits mostly inhibitors | actives 0.21% (n = 410,000) | AID 624170; also: % is scaled to controls: 0 for no effect and ±100 for the full control effect
#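 hKGA in 45 mM KH2PO4 pH 8.2, 0.02% Tween-20 with pin-transferred compounds; 1 mM L-glutamine (stock) plus glutamate oxidase/HRP/Amplex Red coupling added. Fluorescence read initially and after 30 min at RT.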
# JMJD2A Tudor inh = blocks the human JMJD2A Tudor domain. O75164. AlphaScreen JMJD2A-Tudor / H3K4me3 peptide binding. Potency, µM (series often up to 114 µM), for inactives: at the top dose activity change, negative = inhibition, most hits filed as inhibitors. actives 4.4% (n = 390,000); also: % is scaled to controls: 0 for no effect and ±100 for the full control effect; nearly all actives have a fitted effect of over 50% in size
# G9a inh = G9a (human) methyltransferase inhibition; G9a H3K9 monomethylation, AlphaScreen, 2 h; Potency, µM (doses to about 102 µM), for inactives: top-dose activity, negative = inhibition, most hits filed as inhibitors; actives 8.8% (n = 350,000); also: % is scaled to controls: 0 for no effect and ±100 for the full control effect; nearly all actives have a fitted effect of over 75% in size
#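 Quantitative HTS format: methyltransferase activity on a biotin-tagged H3K9 peptide is measured by AlphaScreen, using a rabbit anti-monomethyl-H3K9 antibody with streptavidin donor and anti-IgG acceptor beads. Final levels are 20 nM enzyme, 500 nM peptide, 20 uM SAM; 2 h RT.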
# BAZ2B block = blocks human BAZ2B; Q9UIF8; AlphaScreen BAZ2B-H3K14Ac peptide displacement; Potency, µM (highest dose often 114 µM), for the others: at the top dose activity change, negative = inhibition, most hits filed as inhibitors; actives 4.4% (n = 360,000); also: % is scaled to controls: 0 for no effect and ±100 for the full control effect; nearly all actives have a fitted effect of over 60% in size
#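 AlphaScreen displacement of biotin-H3(5-23)K14Ac peptide (50 nM final) from BAZ2B (50 nM final) in PBS pH 7.4, 0.01% Tween-20; complex preformed 30 min RT, then compounds (top 110 uM) 30 min RT, beads 20 min dark.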
# HP1b chromo inh = blocks HP1-beta chromodomain binding to methylated histone tails | P83916 | AlphaScreen HP1-beta / biotin-H3K9me3 peptide binding | Potency, µM (titrated, usually from 114 µM), without a hit: top-dose activity change, negative = inhibition, usual class: inhibitors | actives 0.56% (n = 390,000); also: nearly all actives have a fitted effect of over 70% in size
#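 Compound inhibition of the preformed complex between 50 nM HP1-beta and 50 nM biotinylated H3K9me3 peptide was read by AlphaScreen. Buffer was PBS pH 7.4 with 0.01% Tween-20. Incubations ran 30 min at room temperature, with 10 ug/mL donor/acceptor beads.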
# Active calls of the source: *; ? = inconclusive; nt = no result given; [ ] = another dose, or the depositor's remark. An excerpt weighted towards active compounds, which were near 10% of everything screened. Calls follow the shape of the dose curve; as a rule, active = well fitted curve in the direction sought with a large enough effect; inconclusive = small, poorly fitted or top-dose-only effect, or another doubt; inactive = no such curve, though single readings can be large; an effect the other way counts as inactive or inconclusive. Potency is read from the fitted curve at half-maximal effect.
SMILES,GLS inhibitor,JMJD2A Tudor inh,G9a inh,BAZ2B block,HP1b chromo inh
CC(C)C[C@@H](CN1CCCC1CN1C(=S)NC[C@@H]1Cc1ccc(O)cc1)N1C[C@H](Cc2ccc(O)cc2)N(CCc2ccccc2)C1=S (stereo partly specified),14%,?,nt,nt,1%
CCOc1ccccc1NC(=O)CCS(=O)(=O)c1ccc2c(c1)CCN2C(C)=O,-1%,?,14%,-20%,-3%
CCOC(=O)c1cc2c(=O)n3ccccc3nc2n(Cc2ccco2)c1=NC(=O)c1ccc(C)c(C)c1,-7%,6%,-3%[59 µM],3%,25%
O=C(COC(=O)/C=C/c1ccccc1F)Nc1nnc(-c2ccccc2)o1,8%,?,-20%,?,34%
CCOc1ccc(CCNC(=O)c2ccc3c(c2)NC(=O)C2CCCN32)cc1OCC (stereo unspecified),nt,nt,nt,-6%,nt
O=C(Nc1ccc(N=Nc2ccccc2)c(NC(=O)C2CCCO2)c1)C1CCCO1 (stereo unspecified),-20%,35µM*,?,28µM*,?
COc1ccc(S(=O)(=O)N2CCOCC2)cc1NC(=O)Cc1coc2cc(C)c(C)cc12,-2%,-17%,50µM*,-15%,27%
CCOC(=O)/C(=N/Nc1ccccc1)c1csc(Nc2ccccc2)n1,8%,?,?,?,-18%
Cc1nnc(Sc2cc(NCCCO)c([N+](=O)[O-])c3nonc23)s1,?,28µM*,5.6µM*,-25%,13µM*
Cc1c(N2CCCC2)cc2c(c1NC(=O)c1ccccc1Cl)C(C)(C)CC2(C)C,14%,-34%,28µM*,-37%,6%
CCC1CCCCN1C(=O)CSc1nc2ncccc2[nH]1 (stereo unspecified),3%,50µM*,nt,-27%,?
CC(=O)Nc1ccc(S(=O)(=O)NC2=C(N3CCN(C)CC3)C(=O)c3ccccc3C2=O)cc1,44%,-25%,50µM*,32µM*,0%[57 µM]
O=C(CN1C(=O)C2CCCCN2c2ccc(C(=O)N3CCCC3)cc21)NCc1ccc(F)cc1 (stereo unspecified),25%,-8%,-1%[59 µM],-2%,26%[57 µM]
CC(=O)N1CCN(c2ccc(NCc3ccc(-c4ccc(Br)cc4)o3)cc2)CC1,5%,25µM*,nt,nt,-22%
Cc1nc(N2CCCCC2)sc1C(=O)c1ccc(SCCO)c([N+](=O)[O-])c1,?,13µM*,40µM*,40µM*,?
Oc1ccc(/C=N/Nc2cc(N3CCOCC3)nc(N3CCOCC3)n2)cc1O,-2%,56µM*,?,?,?
Cc1ccc(S(=O)(=O)CS(=O)(=O)c2ccc(C)cc2)cc1,0%,-3%,nt,nt,52%
O=C(CSc1ccc(-c2ccco2)nn1)N1CCCCC1,-16%,-5%,22µM*,?,24%
CN(C)CCN=Cc1c(O)n(Cc2ccc3c(c2)OCO3)c(=O)c2ccccc12,2%,?,50µM*,?,-28%
O=C(O)c1ccc(-c2nc(-c3ccc(Cl)cc3Cl)cs2)cc1,10%,-17%,?,?,15%
CCc1ccccc1NC1Nc2cc(C)nn2S1 (stereo unspecified),-20%,?,1.6µM*,-26%,17%
CC1(c2ccc([N+](=O)[O-])cc2)NC(=O)N(CC(=O)Nc2ccc(N3CCCCC3)cc2)C1=O (stereo unspecified),35%,?,11µM*,35µM*,?
Cc1ccc2c(c1)c1c(n2CC(O)CN2CCCCC2C)CCCC1 (stereo unspecified),27%,-10%[11.4 µM],45µM*,?,-21%
COc1ccc(C(=O)CCN2CCCC(C)C2)cc1 (stereo unspecified),0%,-5%,25µM*,-3%,29%
CCN(CC)c1ccc(CN(C(=O)c2cc(OC)c(OC)c(OC)c2)C2CCS(=O)(=O)C2)cc1 (stereo unspecified),27%,?,35µM*,?,-5%
SMILES,GLS inhibitor,JMJD2A Tudor inh,G9a inh,BAZ2B block,HP1b chromo inh
COCc1cc(N2CCCCC2)nc(-c2ccccc2)n1,0%,20µM*,83%,50%,18%
NC(=S)N/N=C/c1ncc(C(F)(F)F)cc1Cl,4%,?,-28%,50µM*,42%
COc1ccc(C(=O)Nc2nc(-c3ccccn3)cs2)cc1S(=O)(=O)N1CCOCC1,4%,25µM*,nt,nt,-12%
CCOC(=O)c1c(NC(=O)c2ccccc2C)sc2c1CCCC2,-4%,85%,7.9µM*,-1%,66%
Cc1cc(-c2ccc(S(=O)(=O)NCc3ccccc3Cl)s2)on1,-10%,-3%,-6%[59 µM],15%,27%
Cc1cc(C)c(C(=O)CC(=O)c2ccccc2Cl)c(O)c1,?,-28%,-1%,-31%,19%
CCN(CC)C(=O)C1=C(C)N(Cc2ccc(C(C)(C)C)cc2)C(=O)C(CC(=O)NCCCCc2ccccc2)C1 (stereo unspecified),0%,nt,nt,nt,nt
C=CCOc1ccc(CN(C)CC(O)COc2cccc3ccccc23)cc1 (stereo unspecified),0%,0.71µM*,40µM*,50µM*,35µM*
COc1ccc(Cn2nnnc2C(c2cc3ccc(OC)cc3[nH]c2=O)N2CCCCCC2)cc1 (stereo unspecified),-26%,-28%,8.9µM*,9%,29%
Cc1ccc(C(=O)Nc2nccs2)cc1,4%,-3%,7%,-1%,42%
c1ccc(CSc2ccc(-c3ccccn3)nn2)cc1,2%,7.9µM*,-39%,6.3µM*,27%
CC(Sc1nc(N2CCOCC2)c2c(c1C#N)CC(C)(C)OC2)C(=O)Nc1ccccc1 (stereo unspecified),-16%,-19%,5.6µM*,-5%,7%
Cc1cccc(-n2nnnc2SCC(=O)Nc2ccc(N3CCN(C)CC3)cc2)c1,23%,?,45µM*,?,-3%
Cc1ccccc1-c1noc(-c2ccc(N3CCC(C)CC3)c([N+](=O)[O-])c2)n1,3%,-18%,-23%[59 µM],-14%,32%
O=C(Nc1nc2ccccc2c(=O)s1)c1ccc(F)cc1Cl,1%,-13%,71µM*,6%,17%
CCC(=O)N1c2ccccc2CC1C(=O)NCCc1ccccc1OC (stereo unspecified),1%,-16%,2%[59 µM],-4%,19%
CCc1cnc(Nc2nc(C(N)Cc3ccc(F)cc3)cs2)nc1 (stereo unspecified),10%,nt,nt,nt,nt
COc1cccc(CN2C(=O)c3ccccc3Sc3ccc(C(=O)NCCc4ccc(Cl)cc4)cc32)c1,7%,-15%,4%[59 µM],nt,28%
O=C(Nc1cccc(Br)c1)c1ccccc1-c1ccccc1,6%,31%,82%[59 µM],17%,63%
Cc1ccc(S(=O)(=O)NC(=O)C2(C)CCN2C(=O)Cc2ccc(Cl)cc2Cl)nc1 (stereo unspecified),1%,nt,nt,nt,nt
O=C(NC(=S)Nn1cnc2c(cnn2-c2ccccc2)c1=O)c1ccc(Oc2ccccc2)cc1,4%,-12%,7%[59 µM],5%,12%
CCCOc1ccc(N2C(=O)C3ON(c4ccccc4)C(c4ccc(O)c(OC)c4)C3C2=O)cc1 (stereo unspecified),?,-25%,50µM*,-19%,19%
